In the library only some 7.4% were active in any assay of this set; here they are far more common.
TSHR ag: TSH receptor (human) agonism. HEK293-CNG-TSHR cells (CNG channel as cAMP sensor), membrane potential dye, cAMP. Potency, µM (top dose mostly 57.1 µM), for the others: at the highest dose activation, most hits filed as activators. 73,000 compounds, 0.48% hits. AID 926; active = well fitted activation curve with a large enough effect in the main read-out, with a control signal flat, not every such curve was filed as active; inconclusive = small, poorly fitted or top-dose-only effect, or a change in a side signal; inactive = no such curve, though single readings can be large or run the other way; % of control where 0% means no effect;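 note: the control signal comes from parental cells without the receptor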
Target sequence (P16473 whole entry, looked up): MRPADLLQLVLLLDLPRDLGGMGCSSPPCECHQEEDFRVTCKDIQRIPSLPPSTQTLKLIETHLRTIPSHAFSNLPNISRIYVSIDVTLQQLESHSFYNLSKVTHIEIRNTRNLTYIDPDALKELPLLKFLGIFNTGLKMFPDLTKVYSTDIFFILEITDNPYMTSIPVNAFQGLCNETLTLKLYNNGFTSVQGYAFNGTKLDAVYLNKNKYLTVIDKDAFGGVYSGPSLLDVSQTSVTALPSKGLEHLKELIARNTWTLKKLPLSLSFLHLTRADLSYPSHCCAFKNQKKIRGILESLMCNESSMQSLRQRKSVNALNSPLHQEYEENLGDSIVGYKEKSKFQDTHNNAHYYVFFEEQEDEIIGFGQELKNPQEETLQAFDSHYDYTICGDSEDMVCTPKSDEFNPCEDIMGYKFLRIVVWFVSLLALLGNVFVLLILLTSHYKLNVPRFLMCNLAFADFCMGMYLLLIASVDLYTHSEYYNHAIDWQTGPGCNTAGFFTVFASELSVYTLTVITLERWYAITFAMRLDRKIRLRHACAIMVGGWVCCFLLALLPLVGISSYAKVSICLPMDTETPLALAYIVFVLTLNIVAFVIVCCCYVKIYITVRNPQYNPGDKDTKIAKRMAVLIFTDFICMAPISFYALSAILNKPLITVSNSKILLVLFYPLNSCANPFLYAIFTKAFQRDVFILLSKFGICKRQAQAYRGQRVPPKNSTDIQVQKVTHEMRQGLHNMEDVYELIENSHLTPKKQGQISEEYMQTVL
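HEK 293 cells stably expressing TSHR and a modified CNG channel, with CNG-only parental cells as counterscreen, were preloaded 60 min at room temperature with membrane potential dye containing 100 uM RO 20-1724. Compound exposure was 30 min, and depolarization was read as fluorescence at 590 nm.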
CRE-bla Fsk: alters forskolin-stimulated CRE reporter signaling in CHO cells; CHO CRE-bla reporter (cAMP response element driving beta-lactamase), forskolin EC10, beta-lactamase ratio; Potency, µM (doses to about 38.2 µM), without a hit: top-dose activity change, negative = inhibition, actives largely listed as activators; 71,000 compounds, 2.5% hits; active = well fitted activation curve with a large enough effect in the signal ratio, with a control signal flat, not every such curve was filed as active; inconclusive = small, poorly fitted or top-dose-only effect, or effect the other way, or a change in a side signal; the % refers to the signal ratio; note: % of control where 0% means no effect
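The 460nm/530nm emission ratio after CCF4 loading defined %Activity, from which AC50 values were obtained. CRE-bla CHO cells received compound dilution series together with an EC10 level of NKH 477 for 3 hours at 37 degrees Celsius.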
Tau fil binding: tau filament binding. P10636. Potency, µM (titrated, usually from 57.1 µM), inactives show at the highest dose activity change, negative = inhibition. recombinant tau filaments, thioflavin S fluorescence, 15 h; filaments grown with octadecylsulfate alongside compound. AID 596. 71,000 compounds, 2% hits;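 note: % is set by controls: 0 for no effect and ±100 for the full control effect; actives lower thioflavin S fluorescence by blocking filaments or displacing dye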
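ThS-based fibril read: tau 1 uM final, inducer ODS 30 uM final, 37 C for 15 h, ex 450/em 510 nm.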
HEK293 cAMP ctrl: parental HEK293 cAMP activation (counter-screen); Potency, µM (doses to about 57.1 µM), for the others: top-dose activation, usual class: activators; parental HEK293 CNG cAMP sensor, membrane potential fluorescence; AID 938; 73,000 compounds, 2.5% hits; note: % of control where 0% means no effect; nearly all actives have a fitted effect of over 55% in size
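Parental HEK 293 cells stably expressing a cAMP-gated CNG channel were loaded with membrane potential dye containing 100 uM RO 20-1724 for 60 min. Compound added for 30 min; depolarization read as fluorescence intensity at 590 nm.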
ERK AVP inh: vasopressin-driven ERK pathway inhibition. 72,000 compounds, 0.99% hits. Potency, µM (doses to about 57.5 µM), inactives show at the highest dose activity, negative = inhibition, actives largely listed as inhibitors. AID 995. HEK293-V1b, vasopressin-stimulated pERK AlphaScreen; note: % is set by controls: 0 for no effect and ±100 for the full control effect; nearly all actives have a fitted effect of over 55% in size
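HEK293 cells stably expressing V1b receptor, seeded overnight in 1% FBS, were treated with compounds for 30 min at 37C, then stimulated 5 min with 25 nM vasopressin; phospho-ERK read by AlphaScreen SureFire after lysis.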
* hit, by the source's call; ? = inconclusive; . = no result given; [ ] = another dose, or the depositor's remark. Unless noted, calls come from the whole dose curve; as a rule, active = well fitted curve in the direction sought with a large enough effect; inconclusive = small, poorly fitted or top-dose-only effect, or another doubt; inactive = no such curve, though single readings can be large; an effect the other way counts as inactive or inconclusive. Potency is the fitted concentration of half-maximal effect.

SMILES	TSHR ag	CRE-bla Fsk	Tau fil binding	HEK293 cAMP ctrl	ERK AVP inh
COc1ccc(-c2nc(C#N)c(NCC3CCCO3)o2)cc1OC (configuration not stated)	14%	13µM*	-4%	0%	?
Cc1ccc(C)c(NS(=O)(=O)c2cc(C(=O)O)ccc2Cl)c1	5%	.	.	-17%	.
O=C(CSc1nnc(-c2ccccn2)n1Cc1ccco1)c1ccc(Cl)cc1	?	0%	3%	25µM*	6%
CCN(CC)C(=O)Oc1ccc2c(=O)c(-c3ccc(OC)cc3)c(C)oc2c1	30%	-1%	4%	23%	32µM*
CC(C)(C)N1C(=O)[C@H]2[C@H]3[C@H](O)[C@H](O)C/C(=N/NC(=O)OCc4ccccc4)[C@@H]3CC[C@@H]2C1=O	?	.	.	?	26%[11.5 µM]
CC(C)[C@@H](CC(=O)N[C@@H]1CCCC[C@H]1C(=O)N[C@H](CC(=O)N[C@@H](CCC(=O)O)CC(=O)O)Cc1ccccc1)NC(=O)C[C@H](Cc1c[nH]c2ccccc12)NC(=O)[C@@H]1CNCC[C@H]1N	9%	-11%	-2%	12%	.
CC(C)C[C@H](N)CSSC[C@@H](N)CC(C)C	?	-16%	5%	-32%	-24%
CCOc1ncccc1C(=O)NCC1COc2ccccc2O1 (configuration not stated)	?	4µM*	6%	?	-26%
CCCCC/C=C\C[C@H](O)/C=C\c1cccc(C[C@H](O)CCCCO)n1	-4%	?	-4%	11%	10%
CCCC(=O)NCCc1cc2c(C)ccc(C)c2[nH]c1=O	5%	13µM*	-5%	-4%	.
COCCN(C(=O)Cn1nnc2ccccc21)C(C(=O)NC1CCCC1)c1cc(OC)ccc1OC (configuration not stated)	?	-3%	-4%	25µM*	-3%
CNc1sc(C(=O)c2cccs2)c(N)c1-c1nc2ccccc2s1	?	?	5µM*	-47%	15%
CC(C)Nc1nc(NC(C)C)nc(N(C)C(N)=O)n1	1%	10µM*	17%	2%	-25%
O=C(CN1C(=O)c2ccccc2C1=O)Nc1ccc(S(=O)(=O)NCC2CCCO2)cc1 (configuration not stated)	-22%	-9%	-14%	7%	-23%
CCN1CCN(c2nc(-c3cccnc3)nc3ccccc23)CC1	.	?	20%	10%	16%
CN(C)C(=O)c1ccc(-c2nc(N3CCOCC3)c3ccccc3n2)cc1	3%	10µM*	0%	-9%	-27%
Nc1c(S(=O)(=O)O)cc(Nc2cccc(S(N)(=O)=O)c2)c2c1C(=O)c1ccccc1C2=O	-13%[11.4 µM]	13%[7.6 µM]	-4%[11.4 µM]	-21%[11.4 µM]	?
COc1ccc(-c2cc(C(F)(F)F)nc(SCC(=O)Nc3cc(C)on3)n2)cc1OC	6%	2µM*	-12%	20%	-19%
Cc1ccc(C23CC4CC(CC(NC(=O)N5CCN(C)CC5)(C4)C2)C3)cc1	10%	-2%	16µM*	5%	-14%
COc1ccc(-c2csc(N3CCC(C(N)=O)(N4CCCCC4)CC3)n2)cc1	19%	?	55%	8%	25µM*
O=C(O)CCSc1nc2ccccc2n1CCOc1ccccc1	8%	12%	7%	25%	?
COc1ccc2nc(Nc3ccc4c(c3)OCO4)sc2c1	?	?	13µM*	-4%	-7%
CCN1CCCC1Cn1c(-c2ccccc2)nc2c(N(CCOC)CCOC)nc(C)nc21 (configuration not stated)	?	?	40%	?	10%
O=C(CN1CCN(C2CCCCC2)CC1)c1ccc2cc[nH]c2c1	8%	-13%	14%	8%	.
CCOC(=O)c1c(-c2ccc(C)o2)csc1NC(=O)CN1CCN(CC)CC1	2%	27%	78%	22%	-2%
SMILES	TSHR ag	CRE-bla Fsk	Tau fil binding	HEK293 cAMP ctrl	ERK AVP inh
CCCCOc1ncnc2c1[nH]c1ccccc12	?	26%	-10%	?	?
O=C1c2ccc(Oc3ccc4c(c3)C(=O)N(CCCCO)C4=O)cc2C(=O)N1CCCCO	10%	19%	0%	1%	20µM*
COCCn1c(=O)c(-c2ccc(F)cc2)nc2cnc(Oc3cccc(Cl)c3)nc21	2%	?	-8%	9%	2%
CCCCOC(=O)c1[nH]c2c(c1C)C(=O)CC(c1cc(OC)c(OC)c(OC)c1)C2 (configuration not stated)	?	8%	192%	?	25µM*
COC(=O)[C@@]1(Cc2ccc(F)cc2)[C@H]2c3cc(C(=O)N(C)C)n(CCO)c3C[C@H]2CN1C(=O)c1ccccc1	-4%	-20%	11%	11%	-18%
CCN(CC)C(=O)Oc1ccc2c(=O)c(-c3ccc(OC)cc3)coc2c1	?	?	18%	?	?
CSC1=C(C#N)C(c2cccc(Br)c2)CC(=O)N1 (configuration not stated)	-2%	?	-2%	8%	20µM*
CN(Cc1ccco1)c1ccnc(-c2cccc(C#N)c2)n1	8%	?	20%	22%	-9%
Cc1nc2cnc(OCc3ccccc3)nc2n(CCc2ccccc2)c1=O	?	?	-21%	10µM*	6%
Cc1ccc(S(=O)(=O)N[C@H]2COC(=O)C/C=C\[C@H](C)[C@@H](NS(=O)(=O)c3ccc(C)cc3)COC(=O)C/C=C\[C@@H]2C)cc1	-4%[11.4 µM]	.	.	-7%[11.4 µM]	0%[11.5 µM]
COc1cc2c(cc1OC)C1C(=O)c3c(O)cc4c(c3OC1CO2)C=CC(C)(C)O4 (configuration not stated)	.	.	.	.	-28%
COc1ccc(C2NC(=O)NC3=C2CCc2ccccc23)cc1 (configuration not stated)	2%	-1%	-8%	1%	5%
Cc1cc(=S)[nH]c2ccccc12	5%	?	7%	4%	-10%
C=C1C[C@@]23C[C@]1(O)CC[C@@H]2[C@]12C=C[C@@H](O)[C@@](C)(C(=O)O1)[C@@H]2[C@@H]3C(=O)O	6%	?	?	7%	.
CCOC(=O)c1c(-c2cccs2)csc1NC(=O)COC(=O)c1c(C)noc1C	3%[11.4 µM]	2.5µM*	6%	24%	7%
N[C@@H](CC1=CS(=O)(=O)c2ccc(Cl)cc21)C(=O)O	3%[11.4 µM]	-3%[7.6 µM]	-17%[11.4 µM]	-9%[11.4 µM]	-8%[11.5 µM]
CCc1ccc2c(c1)[C@]1(C(=O)N2)[C@@H]2C(=O)N(Cc3ccccc3)C(=O)[C@@H]2[C@@H]2CCCN21	4%	-9%	20µM*	-2%	-7%
CCC(CC)COC(=O)C(C#N)c1nc2ccccc2nc1N1CCN(CC)CC1 (configuration not stated)	?	?	1.3µM*	-70%	0%
O=C(O)[C@H]1C[C@H](C(=O)O)N1	?	-6%	-6%	?	-3%
Cc1cc(C)c2c(CC(=O)NCc3ccco3)coc2c1	32µM*	-8%	1%	17%	-18%
CCn1c2ccccc2c2nnc(SCC(=O)NC(C(=O)OC)C(C)C)nc21 (configuration not stated)	7%	?	-9%	-4%	12%
COc1ccc(N(C(=O)Cn2nnc3ccccc32)C(C(=O)NCc2ccco2)c2ccc(C)o2)cc1 (configuration not stated)	25µM*	-22%	1%	27%	-21%

Source: PubChem
